Sampled rows, rich in hits. Any-hit rate of the full collection: about 21%.
ClpP mod: qHTS Assay for Activators of ClpP. ATP-dependent Clp protease proteolytic subunit (Bacillus subtilis (strain 168)), P80244. purified B. subtilis ClpP, FRET peptide cleavage, 20 min. Potency, µM (doses to about 57.5 µM), for inactives: top-dose activity change, negative = active. actives 1.9% (n = 340,000); active = well fitted falling curve with a large enough effect; inconclusive = small, poorly fitted or top-dose-only effect; inactive = no such curve, though single readings can be large or run the other way; also: potency is read from the fitted curve at half-maximal effect; the source files actives as falling curves though it sought activators and does not explain the sign; nearly all actives have a fitted effect of over 65% in size
Target sequence (P80244 whole entry, looked up): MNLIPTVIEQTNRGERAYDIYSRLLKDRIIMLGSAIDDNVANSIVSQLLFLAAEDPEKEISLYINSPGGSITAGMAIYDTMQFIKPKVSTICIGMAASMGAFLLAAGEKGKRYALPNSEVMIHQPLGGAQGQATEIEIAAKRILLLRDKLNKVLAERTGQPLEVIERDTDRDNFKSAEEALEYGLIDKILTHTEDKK
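FRET quenching reversal measured ClpP activation: 10 microg/mL B. subtilis ClpP at pH 8 with the FRET-FV decapeptide, read at 430 nm after 320 nm excitation. The 20-min minus 0-min signal was scaled between DMSO/no-enzyme wells and ADEP (5.8 microM final).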
DRD3 antagonist: antagonists of human D3 dopamine receptor | D3R cells, DiscoveRx beta-arrestin luminescence, antagonist mode; hits give low values | max response, negative = inhibition, % | actives 2.5% (n = 360,000); in the data active = max response below about -50%; inconclusive = no clear call, values can overlap the other calls; also: % is scaled to controls: 0 for no effect and ±100 for the full control effect
Target sequence (P35462 whole entry, looked up): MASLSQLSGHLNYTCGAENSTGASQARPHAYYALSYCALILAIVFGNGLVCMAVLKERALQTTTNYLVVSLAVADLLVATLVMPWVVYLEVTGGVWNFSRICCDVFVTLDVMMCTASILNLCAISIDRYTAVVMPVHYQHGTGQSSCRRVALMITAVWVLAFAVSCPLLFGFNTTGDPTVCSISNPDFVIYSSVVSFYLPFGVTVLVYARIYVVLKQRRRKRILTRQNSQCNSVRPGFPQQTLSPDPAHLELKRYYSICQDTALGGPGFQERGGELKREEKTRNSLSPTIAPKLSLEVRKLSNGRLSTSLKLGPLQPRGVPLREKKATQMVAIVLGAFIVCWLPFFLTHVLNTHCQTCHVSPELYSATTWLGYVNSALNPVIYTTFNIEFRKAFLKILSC
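Cells plated overnight at 1500 cells/well, then exposed to library compounds with dopamine controls for 90 minutes at 37 degrees C. DiscoveRx reagent added for 30–60 minutes at room temperature; luminescence read, quantitative HTS format.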
TDP1 cell CPT: DT40-hTDP1 cell growth loss with CPT. chicken DT40 Tdp1-/-;hTDP1 cells + 20 nM CPT, ATP luminescence, 48 h. Potency, µM (series often up to 46.2 µM), for the others: at the top dose activity change, negative = growth inhibition, hits mostly inhibitors. actives 12% (n = 420,000); also: potency is read from the fitted curve at half-maximal effect; % is scaled to controls: 0 for no effect and ±100 for the full control effect; nearly all actives have a fitted effect of over 55% in size
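Chicken DT40 Tdp1-/- cells stably complemented with human TDP1 were seeded at 400 cells/well in medium containing 20 nM camptothecin, exposed to pin-transferred compounds, and grown at 37 °C for at least 48 hr. Viability was read as ATP luminescence.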
TDP1 cell noCPT: qHTS for Inhibitors of human tyrosyl-DNA phosphodiesterase 1 (TDP1): qHTS in cells in absence of CPT | DT40 Tdp1-/- hTDP1 cells, no CPT, ATP luminescence, 48 h | Potency, µM (highest dose often 46.2 µM), without a hit: at the top dose activity change, negative = growth inhibition, usual class: inhibitors | actives 15% (n = 420,000) | AID 686978, 2013; also: potency is read from the fitted curve at half-maximal effect; % is scaled to controls: 0 for no effect and ±100 for the full control effect; nearly all actives have a fitted effect of over 55% in size
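Seeded 400 DT40-hTDP1 cells/well (vehicle DMSO, no 20 nM CPT); pinned compounds; ≥48 hr at 37 °C; CellTiter-Glo luminescence as viability measure.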
IL-1B inflam inh: blocks inflammasome-driven IL-1 beta release; THP-1 LPS/ATP IL-1B secretion, AlphaLISA, 16 h; hits give low values; activity change, % at 57.5 µM; actives 4.7% (n = 360,000); in the data active = activity change below about -50%; inconclusive = mostly about -30% to -49%; also: % is scaled to controls: 0 for no effect and ±100 for the full control effect
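THP-1 cells pretreated 1 hr with compounds (up to 57.5 uM final), then stimulated with LPS (250 ng/mL final) plus ATP (1.25 mM final); secreted IL-1B measured by AlphaLISA after 16 hr, decreased signal indicating inhibition.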
D3 ag: agonists of human D3 dopamine receptor. P35462. D3R DiscoveRx beta-arrestin cells, luminescence, 90 min. max activation, %. actives 0.58% (n = 410,000); in the data active = max activation above about 30%; also: 0% is about no effect
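Agonist-mode cell screen: cells plated at 1500/well and incubated overnight at 37 °C, then exposed to library compounds for 90 min at 37 °C. Detection reagent was added for 30–60 min at room temperature, and luminescence was read.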
* marks the source's active call; other numbers are inactive results; ? = inconclusive; . = not tested or not shown; [ ] = dose if it differs, or a comment. Unless noted, calls follow the shape of the dose curve; as a rule, active = well fitted inhibition curve with a large enough effect; inconclusive = small, poorly fitted or top-dose-only effect; inactive = flat fitted curve, though single readings scatter.

SMILES | ClpP mod | DRD3 antagonist | TDP1 cell CPT | TDP1 cell noCPT | IL-1B inflam inh | D3 ag
O=C(Cc1ccc(-c2ccccc2)cc1)NCc1ccccc1 | -7% | 6 | 0.52µM* | 0.46µM* | 4 | -3
CCN(CC)CC(=O)Nc1ccc2c(c1)N(C(=O)CN(CC)CC)c1ccccc1CC2 | 0% | -8 | ? | ? | ? | 1
Cc1ccc(NCc2nnc(SCCN3CCCCC3)n2CC2CCCO2)c(C)c1 (centres undefined) | -4% | -54* | -11% | -30% | -21 | 2
O=C(c1ccc(Cl)cc1)C1CCN(C(=S)Nc2ccccc2)CC1 | -3% | -13 | -17% | 16µM* | -11 | 1
COC(=O)COc1ccc(/C=N/NC(=O)c2ccc(N(Cc3ccccc3)S(C)(=O)=O)cc2)cc1 | 32µM* | 10 | -25% | -29% | -95* | -7
O=C(c1ccccc1)N1CCc2cc(CNS(=O)(=O)c3ccc(Cl)s3)ccc21 | 0% | . | ? | 16µM* | . | 9
O=C(CCC(=O)N1CCSc2ccccc21)NCc1ccccc1Cl | 1% | . | 10µM* | ? | . | -14
C=CCn1c(Cc2cccs2)nnc1SCC(=O)Nc1cc(OC)cc(OC)c1 | 0% | 2 | ? | 16µM* | -15 | -6
CCOC(=O)c1c(NC(=O)c2cc(C(C)C)on2)sc(C)c1C | 16% | . | -13% | -21% | . | -18
CCOc1ccc(NC(=O)CN2CCN(c3ccccc3C)CC2)cc1S(=O)(=O)N1CCCC1 | -1% | -62* | ? | ? | -5 | -24
CC(C)c1ccc(NC(=O)c2cnc3sc(N4CCCC4)nn3c2=O)cc1 | 1% | . | 2.9µM* | 2.1µM* | . | 13
Cc1ccccc1Nc1ncnc2c1cnn2C | 0% | -7 | ? | ? | 15 | 1
Cc1ccc(OC2CCN(C(=O)[C@H]3O[C@@H](n4cnc5c(N)ncnc54)[C@H](O)[C@@H]3O)CC2)cc1 | 0% | 20 | ? | ? | -16 | 10
Cc1ccc(Nc2nc3c(s2)CCC3)c(C)c1 | 0% | -10 | ? | ? | -20 | 0
CCN(CC)CCC(=O)N1C/C(=C/c2ccccc2)C(=O)/C(=C\c2ccccc2)C1 | -1% | -1 | 1.8µM* | 3.7µM* | -99* | -14
COc1ccc(/C=C/C(=O)O)cc1S(=O)(=O)N1CCC(C)CC1 | -3% | 15 | -1% | -2% | 27 | 3
Cc1cccc(NC2=Nc3ccccc3N3C2=Nc2c(c(C)nn2-c2ccccc2)C3c2ccc(O)c(O)c2)c1 (centres undefined) | 0% | ? | ? | ? | -15 | 3
COc1ccc2[nH]c(=O)c(CN(CCN(C)C)C(=O)NCc3ccccc3)cc2c1 | 25µM* | -21 | -12% | -19% | 22 | -8
CC(C)(c1ccccc1)c1ccc(OCC2CO2)cc1 (centres undefined) | . | -9 | -1% | ? | 13 | -7
O=C1c2ccccc2C(=O)N1CC(O)COc1ccccc1Cl (centres undefined) | -2% | -19 | 2% | 9% | -10 | -1
CC1(C)[C@@H](O)CC[C@]2(C)C3C(=O)C=C4C5C[C@@](C)(C(=O)O)CC[C@]5(C)CC[C@@]4(C)[C@]3(C)CC[C@@H]12 (some centres undefined) | . | . | 5% | -7% | . | .
CCc1ccc(N2C=C(C(=O)OC)C(c3ccc(OC)cc3)C(C#N)=C2N)cc1 (centres undefined) | -6% | -11 | ? | -82% | -25 | -1
NS(=O)(=O)c1ccc(CCNC(=O)COC(=O)Cc2ccc(Cl)cc2)cc1 | 1% | 14 | -16% | 4% | 23 | -3
COC(=O)CNC(c1ccccc1)c1cc(Cl)ccc1NC(=O)c1cccc(Cl)c1 (centres undefined) | ? | 42 | ? | ? | 9 | 19
COCCCn1c(=O)c2sccc2n2c(CCCC(=O)Nc3ccc(F)c(F)c3)nnc12 | -25% | . | ? | ? | . | -3
SMILES | ClpP mod | DRD3 antagonist | TDP1 cell CPT | TDP1 cell noCPT | IL-1B inflam inh | D3 ag
CC1=NN(/C(=N\c2nnc(C)s2)Nc2ccc(C(C)(C)C)cc2)[C@H](c2ccc(C)cc2)S1 | 2% | -23 | 18µM* | ? | ? | 2
Cc1ccc(NC(=O)C2CCCC2)cc1S(=O)(=O)N1CCOCC1 | -4% | 21 | 4% | 8% | -6 | 3
COc1ccc(-c2cc(C(F)(F)F)nc(SCCC(=O)Nc3c(C)cccc3C)n2)cc1 | -9% | . | . | . | . | 4
CCOc1cc(/C=C/C(=O)c2ccc(O)cc2)ccc1OCC(=O)N(C)C | -2% | 5 | ? | ? | -103* | 1
CCOC(=O)C(=O)Nc1ccccc1C(=O)OCC | . | 14 | 11% | -12% | 2 | 0
CCOc1ccccc1N1CCN(C(=O)NCc2ccc(F)cc2)CC1 | . | 22 | -22% | -10% | -9 | 9
CCS(=O)(=O)NCc1c(C)ncc2c1CCN(C(=O)c1ccc(F)cc1)C2 | . | . | 26%[9.04 µM] | -14% | . | .
Cc1nc2c(-c3ccccc3)c(C)nn2c(C)c1CCC(=O)NCc1ccccc1Cl | -3% | . | -21% | ? | . | 7
CCCNC(=O)Nc1cc(C(=O)NCc2cccc(OCC)c2)ccc1N1CCCC1 | -2% | . | -1% | -4% | . | 6
CCc1cc2cc(C)ccc2nc1SCC(=O)N1CC(=O)Nc2ccccc21 | . | 14 | ? | ? | -74* | 3
Cc1[nH]c(=O)c(C#N)c2c1COC(C)(C)C2 | . | -10 | 4% | -1% | -6 | -11
Nc1ncc2c(n1)-c1cc(Cl)ccc1SC2 | . | -12 | -3% | -11% | -18 | 3
CC1CCCCN1CCCOC(=O)c1ccccc1 (centres undefined) | . | . | -6% | 3% | . | -8
CCCC1=C(C(=O)OCC)C(c2ccc(N(C)C)cc2)n2ncnc2N1 (centres undefined) | 0% | -8 | ? | 26µM* | 17 | 18
c1ccc2[nH]c3cc4ncnc4cc3nc2c1 | . | -16 | ? | 18µM* | -57* | 1
Cc1cc(Nc2ccc(C(C)C)cc2)nc(-n2nc(C)cc2C)n1 | -11% | . | 0.58µM* | 0.82µM* | . | -23
Cc1csc(=O)n1CC(=O)OCC(=O)c1c(N)n(CC(C)C)c(=O)n(C)c1=O | . | 13 | ? | 23µM* | 12 | 11

Screening data: PubChem, National Center for Advancing Translational Sciences (NCATS)
